This is an account of results in PubChem BioAssay (EPA / NIEHS).

What is called AC50 is the concentration giving half of the maximal activity seen.

Values joined by “and” are separate entries in the source; they are usually repeats but may differ in a detail not shown here. Identical values can stand only once. A structure can be active in one record and inactive in another. Active and inactive are the calls of the source. Rule for the calls: active = hit-call score of the fitted dose curve at least 0.9, where 1 is the maximum; inactive = score below 0.9.

Test [1] can be described thus: BSK_hDFCGF_SRB: Viability Assessment in the BioMAP Diversity Plus: hDFCGF Assay (AID 2283061).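 Note: cells exposed to compound for 24 h before the read.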 The conditions noted are these: primary human foreskin fibroblasts. In a few lines:
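Primary human foreskin fibroblasts; 24 h post-dose; fixed 10% TCA, stained 0.1% SRB, A560 read; total protein as overt cytotoxicity measure; curves fit bidirectionally vs DMSO control.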

Read-out in test [2]: TIMP metallopeptidase inhibitor 1 (TIMP1), TIMP1 (gene 7076)
Description: BSK_hDFCGF_TIMP1: BioMAP Diversity Plus: hDFCGF Assay for TIMP metallopeptidase inhibitor 1 (TIMP1) Biomarker Activity (AID 2283062). The following applies: primary human foreskin fibroblasts; actives raise or lower the signal. In a few lines:
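ELISA readout of TIMP-1 from human dermal foreskin fibroblast cultures 24 h post-dosing. Curves were fitted in both directions against DMSO baseline, with SRB total-protein staining in parallel cultures as a cytotoxicity check.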

Read-out in test [3]: Monokine induced gamma interferon (MIG), CXCL9 (gene 4283)
Description: BSK_hDFCGF_MIG: BioMAP Diversity Plus: hDFCGF Assay for Monokine induced gamma interferon (MIG) Biomarker Activity (AID 2283063). The conditions noted are these: primary human foreskin fibroblasts; actives raise or lower the signal. In a few lines:
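Fibroblasts (human foreskin, primary) dosed, 24 h, MIG by ELISA; fit bidirectional vs DMSO.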

Read-out in test [4]: Matrix Metallopeptidase 1 (MMP1), MMP1 (gene 4312)
Description: BSK_hDFCGF_MMP1: BioMAP Diversity Plus: hDFCGF Assay for Matrix Metallopeptidase 1 (MMP1) Biomarker Activity (AID 2283064). The following applies: primary human foreskin fibroblasts; actives raise or lower the signal. In a few lines:
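ELISA read-out of MMP1 from human foreskin fibroblasts (primary skin cells), 24 h post-dose. Gain or loss of signal was fitted bidirectionally versus DMSO negative control; cytotoxicity was checked by SRB in parallel cultures.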

Read-out in test [5]: Vascular cell adhesion molecule 1 (VCAM1), VCAM1 (gene 7412)
Put plainly: BSK_hDFCGF_VCAM1: BioMAP Diversity Plus: hDFCGF Assay for Vascular cell adhesion molecule 1 (VCAM1) Biomarker Activity (AID 2283065).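 For AC50: VCAM-1 protein level quantified by ELISA after 24 h chemical exposure.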 The conditions noted are these: primary human foreskin fibroblasts; actives raise or lower the signal. In a few lines: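 ELISA read-out of VCAM-1 on human skin fibroblasts, 24 h post-dose; gain or loss of signal fitted bidirectionally against DMSO baseline.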

Read-out in test [6]: Plasminogen activator inhibitor-1 (PAI1), SERPINE1 (gene 5054)
Put plainly: BSK_hDFCGF_PAI1: BioMAP Diversity Plus: hDFCGF Assay for Plasminogen activator inhibitor-1 (PAI1) Biomarker Activity (AID 2283066). The following applies: primary human foreskin fibroblasts; actives raise or lower the signal. In a few lines: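 Human skin fibroblast cultures receive chemical for 24 h before PAI-1 is measured by ELISA; signal changes are fitted bidirectionally against DMSO-treated wells.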

Read-out in test [7]: Intercellular Adhesion Molecule 1 (ICAM1), ICAM1 (gene 3383)
Description: BSK_KF3CT_ICAM1: BioMAP Diversity Plus: KF3CT Assay for Intercellular Adhesion Molecule 1 (ICAM1) Biomarker Activity (AID 2283067). The conditions noted are these: primary human keratinocytes with fibroblasts; actives raise or lower the signal. In a few lines:
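ELISA readout of ICAM-1; KF3CT human skin co-culture (keratinocytes + foreskin fibroblasts), 24 h post-dose; gain/loss fit vs DMSO baseline.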

Read-out in test [8]: Interferon-gamma inducible Protein 10 (IP10), CXCL10 (gene 3627)
Description: BSK_KF3CT_IP10: BioMAP Diversity Plus: KF3CT Assay for Interferon-gamma inducible Protein 10 (IP10) Biomarker Activity (AID 2283068). The conditions noted are these: primary human keratinocytes with fibroblasts; actives raise or lower the signal. In a few lines:
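KF3CT co-culture (keratinocytes + foreskin fibroblasts), 24 h compound, IP-10 by ELISA; bidirectional fit vs DMSO baseline.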

A short description of test [9]: BSK_KF3CT_SRB: Viability Assessment in the BioMAP Diversity Plus: KF3CT Assay (AID 2283069).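 Note: total protein by sulforhodamine B staining as a cytotoxicity measure; read 24 h after compound addition.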 The conditions noted are these: primary human keratinocytes with fibroblasts. In a few lines:
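SRB read-out at 560 nm (0.1% stain, TCA-fixed cells) gauges overt cytotoxicity in a human skin keratinocyte–fibroblast co-culture 24 h post-dosing. Signal change was fitted bidirectionally relative to DMSO control.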

Read-out in test [10]: Interleukin-1 alpha (IL1a), IL1A (gene 3552)
Description: BSK_KF3CT_IL1a: BioMAP Diversity Plus: KF3CT Assay for Interleukin-1 alpha (IL1a) Biomarker Activity (AID 2283070). The conditions noted are these: primary human keratinocytes with fibroblasts; actives raise or lower the signal. In a few lines: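 Primary skin co-culture (keratinocytes, foreskin fibroblasts), 24 h exposure; ELISA for IL-1a; bidirectional curve fit vs DMSO.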

With `ClC(Cl)=C(c1ccc(Cl)cc1)c1ccc(Cl)cc1`, the concentration at half-maximal activity (AC50) in test [1] is 18.2 µM (active); in test [2], 30 µM (active); in test [3] it was 27.8 µM (active); in test [4] it was 31.6 µM (active); in [5], 14.1 µM (active); in test [6] it was 16.6 µM (active). The AC50 in test [7] is 20 µM (active); in test [8] it was 30.2 µM (active); in test [9], 27.9 µM (active); in test [10], 27.9 µM (active).

On to `Cc1ccccc1O`, for which the outcome in test [1], in test [2], in [3], in [4], in test [5] and in test [6] was inactive. Besides, the outcome in [7], in [8], in test [9] and in test [10] was inactive.

On to `CCC(C)(c1ccc(O)cc1)c1ccc(O)cc1`, for which the AC50 in test [1] is 27.7 µM (active); in test [5], 20 µM (active). Further, the outcome in [2], in test [3], in test [4], in [6], in test [7] and in [8] was inactive. Also, the outcome in test [9] and in test [10] was inactive.

Consider `CC(c1ccc(O)cc1)(c1ccc(O)cc1)c1ccc(O)cc1`, for which the AC50 is 29.2 µM (active) in test [1]; 23.8 µM (active) in test [3]; 39.2 µM (active) in test [4]; 8.14 µM (active) in test [5]; 20.5 µM (active) in [6]; 20 µM (active) in [7]. The AC50 in [8] is 22.3 µM (active); in test [9] it was 29.9 µM (active). Also, the result in [2] and in test [10] was inactive.

Regarding `CC(C)(O)C(=O)Nc1ccc([N+](=O)[O-])c(C(F)(F)F)c1`, the outcome in test [1], in test [2], in test [3], in test [4], in test [5] and in test [6] was inactive. The result in [7], in test [8], in test [9] and in test [10] was inactive.

For `c1ccc(-c2ccccc2)cc1`, the result in test [1], in [2], in [3], in [4], in test [5] and in [6] was inactive. Besides, the result in test [7], in test [8], in [9] and in [10] was inactive.

As for `Clc1ccc(C(c2ccccc2Cl)C(Cl)(Cl)Cl)cc1` (configuration not stated), the AC50 in [1] was 6.8 µM (active); in test [2], 9.41 µM (active); in [3] it was 18.5 µM (active); in test [4] it was 9.47 µM (active); in test [5], 6.32 µM (active); in [6], 5.83 µM (active). Besides, the AC50 in test [7] is 22.8 µM (active); in test [8], 10 µM (active); in test [9], 21.1 µM (active); in [10] it was 18.4 µM (active).

Consider `CCCCCCCCCc1ccc(O)cc1`, for which the half-maximal activity concentration (AC50) in [1] is 15.4 µM (active); in test [2], 16.9 µM (active); in test [3] it was 14.9 µM (active); in [4] it was 15.4 µM (active); in [5], 13.3 µM (active); in [6], 15.5 µM (active). Moreover, the AC50 in test [7] is 15.1 µM (active); in test [8] it was 13.4 µM (active); in test [9] it was 14.6 µM (active); in test [10], 15.6 µM (active).

Take `Clc1ccc(C(Cl)(Cl)Cl)cc1`: the outcome in test [1], in test [2], in test [3], in test [4], in test [5] and in test [6] was inactive. For the same molecule, the result in [7], in test [8], in test [9] and in test [10] was inactive.

Turning to `Oc1c(Cl)c(Cl)c(Cl)c(Cl)c1Cl`, the AC50 is 7.08 µM (active) and 12.4 µM (active) in test [1]; 13.7 µM (active) in test [2]; 4.29 µM (active) in test [3]; 33.1 µM (active) in test [4]; 10.2 µM (active) and 4.61 µM (active) in test [5]; 10.2 µM (active) and 9.72 µM (active) in [6]. The AC50 was 10.2 µM (active) and 16.6 µM (active) in [7]; 12.9 µM (active) and 20 µM (active) in [8]; 6.37 µM (active) in [9]; 20 µM (active) in [10]. Also, the outcome in [2], in test [4], in test [9] and in test [10] was inactive.

As to `Cc1ccccc1[N+](=O)[O-]`, the outcome in test [1], in [2], in test [3], in test [4], in test [5] and in test [6] was inactive. Moreover, the result in test [7], in test [8], in test [9] and in test [10] was inactive.

In the case of `C[C@]12CCC(=O)C=C1CC[C@@H]1[C@@H]2CC[C@@]2(C)[C@H]1CC[C@]2(C)O`, the result in [1], in test [2], in test [3], in [4], in test [5] and in [6] was inactive. In addition, the result in test [7], in [8], in test [9] and in test [10] was inactive.

For the molecule `O=C(N[C@H]1CN2CCC1CC2)c1cc2ccoc2cn1`, the result in test [1], in [2], in test [3], in [4], in [5] and in test [6] was inactive. Also, the outcome in [7], in test [8], in test [9] and in [10] was inactive.

As for `CCSC(=O)N(CC)C1CCCCC1`, the result in [1], in test [2], in test [3], in [4], in test [5] and in [6] was inactive. Besides, the outcome in [7], in [8], in test [9] and in test [10] was inactive.

For the molecule `O=C(O)C(F)(F)C(F)(F)C(F)(F)C(F)(F)C(F)(F)C(F)(F)C(F)(F)C(F)(F)F`, the result in test [1], in test [2], in [3], in test [4], in test [5] and in [6] was inactive. The outcome in test [7], in [9] and in test [10] was inactive. Further, the half-maximal activity concentration (AC50) is 19 µM (active) in test [3]; 48.5 µM (active) in [5]; 30.2 µM (active) and 54.7 µM (active) and 47.3 µM (active) in [8]; 7.86 µM (active) and 30 µM (active) in test [10].

`ClC1=C(Cl)[C@]2(Cl)[C@@H]3[C@@H](Cl)[C@H]4O[C@H]4[C@@H]3C1(Cl)C2(Cl)Cl`: in test [1], the concentration at half-maximal activity (AC50) is 5.55 µM (active). Besides, the outcome in test [2], in test [3], in test [4], in test [5], in test [6] and in test [7] was inactive. The result in test [8], in [9] and in [10] was inactive.
